Test results as given in PubChem BioAssay AID504327 (National Center for Advancing Translational Sciences (NCATS), 2011).
In all, about 390,000 compounds went through this assay and about 820 (0.21%) were called active. Another 3% or so got no clear call; they are omitted. This is one part of a sample in which actives are shown more often than they occur. The call rests on the fitted dose curve; in most records, active means well fitted inhibition curve with a large enough effect; inconclusive means small, poorly fitted or top-dose-only effect, or another doubt; inactive means no such curve, though single readings can be large or run the other way.

Target: Histone acetyltransferase KAT2A (Homo sapiens) (UniProt Q92830)
Experiment: qHTS Assay for Inhibitors of GCN5L2
Settings: GCN5L2 HAT assay, ThioGlo1 CoA-SH fluorescence; series mostly up to 58.9 µM
How it was run: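 Compounds, pin-transferred from DMSO stocks, meet 20nM GCN5L2 for 15 min before the reaction begins with H3(1-25) peptide (75uM) and acetyl-CoA (70uM). Thiol-reactive ThioGlo1 reports CoA release over 20 min at room temperature.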
Potency means the concentration at half of the fitted maximal effect.

Chain of Histone acetyltransferase KAT2A (Homo sapiens) (Q92830 whole entry, looked up): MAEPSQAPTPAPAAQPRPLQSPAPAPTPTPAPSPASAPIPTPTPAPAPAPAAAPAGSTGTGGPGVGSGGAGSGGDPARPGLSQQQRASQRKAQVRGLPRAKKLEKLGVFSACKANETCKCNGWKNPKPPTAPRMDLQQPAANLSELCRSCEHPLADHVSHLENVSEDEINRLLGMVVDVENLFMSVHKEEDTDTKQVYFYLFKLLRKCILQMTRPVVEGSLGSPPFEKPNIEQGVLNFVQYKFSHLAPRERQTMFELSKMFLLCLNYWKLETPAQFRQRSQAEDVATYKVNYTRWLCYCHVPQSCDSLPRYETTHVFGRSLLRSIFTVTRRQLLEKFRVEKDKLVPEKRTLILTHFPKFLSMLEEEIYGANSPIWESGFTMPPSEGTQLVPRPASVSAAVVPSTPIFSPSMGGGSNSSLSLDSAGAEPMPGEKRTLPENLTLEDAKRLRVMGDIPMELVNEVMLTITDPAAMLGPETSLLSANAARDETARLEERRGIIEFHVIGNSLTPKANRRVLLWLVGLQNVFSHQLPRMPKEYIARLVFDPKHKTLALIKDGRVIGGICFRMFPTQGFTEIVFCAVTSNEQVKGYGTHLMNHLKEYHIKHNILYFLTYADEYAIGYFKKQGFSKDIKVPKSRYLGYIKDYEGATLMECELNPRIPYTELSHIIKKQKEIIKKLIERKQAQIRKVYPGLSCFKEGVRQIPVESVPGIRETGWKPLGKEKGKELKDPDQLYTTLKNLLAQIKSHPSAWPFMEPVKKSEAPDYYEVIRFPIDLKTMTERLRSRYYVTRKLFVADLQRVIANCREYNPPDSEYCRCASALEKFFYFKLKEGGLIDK

Potency, inactive:
CC(O)COc1ccccc1 (stereo not given)
Cc1cc(N(C)C)nc(Cl)n1
CC[C@H](C)[C@H](NC(=O)[C@H](CCCNC(=N)N)NC(=O)[C@H](CCCNC(=N)N)NC(=O)[C@H](CC(C)C)NC(=O)[C@H](Cc1ccccc1)NC(=O)CNC(=O)CNC(=O)[C@@H](N)Cc1ccc(O)cc1)C(=O)N[C@@H](CCCNC(=N)N)C(=O)N1CCC[C@H]1C(=O)N[C@@H](CCCCN)C(=O)N[C@@H](CC(C)C)C(=O)N[C@@H](CCCCN)C(=O)N[C@@H](Cc1c[nH]c2ccccc12)C(=O)N[C@@H](CC(=O)O)C(=O)N[C@@H](CC(N)=O)C(=O)N[C@@H](CCC(N)=O)C(=O)O
COC(=O)N1CCC2(CCCN(c3ccncc3)C2)CC1
COc1cc2c(cc1OC)CC(=O)N(CCCN(C)C[C@H]1Cc3cc(OC)c(OC)cc31)CC2
CCN(Cc1ccncc1)C(=O)[C@@H](CO)c1ccccc1
C[C@@H](O)[C@@H]1NC(=O)[C@H](CCCCN)NC(=O)[C@H](Cc2c[nH]c3ccccc23)NC(=O)[C@H](Cc2ccccc2)NC(=O)[C@H](Cc2ccccc2)NC(=O)[C@H](CC(N)=O)NC(=O)[C@H](CCCCN)NC(=O)[C@@H](NC(=O)[C@@H]2CCCN2)CSSC[C@@H](C(=O)N[C@@H](CCCCN)C(=O)O)NC(=O)[C@H](CO)NC(=O)[C@H](CO)NC(=O)[C@H](Cc2ccccc2)NC1=O
COc1ccccc1CNC(=O)c1ccc(N(C)S(=O)(=O)c2ccc(C)cc2)cc1
O=C1C(c2[nH]c3ccccc3c2O)=Nc2ccccc21
C=C1C(=CC=C2CCC[C@@]3(C)[C@@H]2CC[C@H]3[C@H](C)CCCC(C)C)C[C@@H](O)C[C@@H]1O
CC1(C)C=CC(=O)[C@]2(C)C1CC(=O)[C@]1(C)C2CC[C@@]2(C)C(c3ccoc3)OC(=O)C3OC321 (stereo not given in full)
CCOC(=O)c1sc(NC(=O)CSc2nc(C)cc(C(F)(F)F)n2)c(C#N)c1C
NCCCCC(N)C(=O)O (stereo not given)
COc1ccc(NC(=O)N2CC3(CCN(C(C)=O)CC3)C2)cc1
O=c1cc(-c2ccccc2)n2c(SCc3ccccc3)nnc2[nH]1
COc1ccc(N2CCN(S(=O)(=O)c3ccc4c(c3)NC(=O)C(C)C(=O)N4)CC2)cc1 (stereo not given)
C[C@H]1CCC[C@@]2(C)CCCC[C@]12O
Cc1ccc(/C(=C/CN2CCCC2)c2ccccn2)cc1
Brc1ccc(C2=NCCC(c3ccccc3)O2)cc1 (stereo not given)
O=C(c1ccncc1)N1CCC2(CCCN(C(c3ccccc3)c3ccccc3)C2)CC1
CN(Cc1ccco1)c1ncncc1-c1ccoc1
COc1ccc(CNC(=O)C(Cc2ccccc2)n2cccc2)cc1 (stereo not given)
COC(=O)c1sc2[nH]c(=S)n(N)c(=O)c2c1C
COc1cc2c(cc1OC)[C@@H](Cc1cc(OC)c(OC)c(OC)c1)[N+](C)(CCCOC(=O)CC/C=C/CCC(=O)OCCC[N+]1(C)CCc3cc(OC)c(OC)cc3[C@H]1Cc1cc(OC)c(OC)c(OC)c1)CC2 (stereo not given in full)
O=c1cnc2cnc(Nc3ccccc3)nc2n1Cc1ccc(F)cc1
COc1ccc(C(=O)N2CCC3(CC2)CCN(c2ccccn2)CC3)cc1
O=C1C(c2ccccn2)=[N+]([O-])c2ccccc21
Nc1ncnc2c1ncn2C1CC(O)C(CO)O1 (stereo not given)
Cc1ccc(S(=O)(=O)N2CCCCC2)cc1NC(=O)c1cccnc1
CCOC(=O)C1C/C(=C\C(C)=O)c2cccc(C(F)(F)F)c2O1 (stereo not given)
COc1ccc(CCCOC(Cn2ccnc2)c2ccc(OC)cc2)cc1 (stereo not given)
CC(N)(C(=O)O)c1ccc(-c2nn[nH]n2)cc1 (stereo not given)
NCCC(=O)c1ccccc1N
Cc1csc(-c2nc3ccccc3n2C)n1

Potency, active:
CCCc1cc(=S)n2c([nH]c3ccccc32)c1C#N 22.4 µM
COc1cc(OC)cc(C(=O)NC(=S)N2CCN(c3ccc(C(F)(F)F)cc3[N+](=O)[O-])CC2)c1 2 µM
O=Cc1c(Nc2ccccc2Cl)nc2ccccn2c1=O 22.4 µM
Cc1ccnc(-n2sc3ccccc3c2=O)n1 3.16 µM
Cc1c(C(=O)OC(C)C)sc(NC(=O)c2cccnc2)c1C#N 3.16 µM
COCCNC(=O)Nc1ccc2nc(-c3ccco3)c(-c3ccco3)nc2c1 17.8 µM
